The list is a sample of the results.
aSyn UTR act: Activators via SNCA 5'UTR binding, MLPCN; actives 7.1% (n = 300,000); AID 1814; alpha-synuclein 5'UTR reporter, activators screen; activity score, % (tested at 7.5 µM), hits read low; in the data active = activity score below about -60%
Numbers stand for hits.

For CCCCCn1c(=O)c(C(=O)Nc2ccccc2S(N)(=O)=O)c(O)c2ccccc21 the results were aSyn UTR act inactive.
`Clc1ccc2sc(C3CCNCC3)nc2c1` gave aSyn UTR act -159.4.
O=C(c1ccc2c(c1)ncn2C1CCCCC1)N1CCC2(CC1)OCCO2 was read as aSyn UTR act -171.
For C=CCN1C(=O)NC(=O)/C(=C/c2ccc(OC)c(COc3ccc(NC(C)=O)cc3)c2)C1=O the results were aSyn UTR act -64.
For COc1ccc2nc(NC3=NCCN3)sc2c1 the results were aSyn UTR act -209.
For O=C(C1CC(c2ccc(F)cc2)=NO1)N1CCC2(CC1)OCCO2 (centres undefined) the results were aSyn UTR act -127.
Cc1cc([N+](=O)[O-])c2ccccc2[n+]1[O-] was read as aSyn UTR act inactive.
CC(=O)O[C@H]1C(=O)[C@@]2(C)C([C@H](OC(=O)c3ccccc3)[C@]3(O)C[C@H](OC(=O)[C@H](O)[C@@H](NC(=O)Cc4ccccc4)c4ccccc4)C(C)=C1C3(C)C)[C@]1(OC(C)=O)CO[C@@H]1C[C@@H]2O (some centres undefined) was read as aSyn UTR act inactive.
Screening CN(C)c1ccc(/C=C/[N+](=O)[O-])cc1 returned aSyn UTR act -74.
Screening COc1cc(C=C2C(=O)NC(=O)NC2=O)ccc1OS(=O)(=O)c1ccccc1[N+](=O)[O-] returned aSyn UTR act -96.
COc1ccc(-c2cc(=Nc3ccccc3)c3cc(C)ccc3o2)cc1 was read as aSyn UTR act -100.2.
`CCN(CC)C(=O)c1ccc(NC(=O)c2cccc(F)c2)cc1` gave aSyn UTR act -79.9.
`COC(=O)C(O)(c1ccc(NC(=S)NC(=O)c2ccccc2)cc1)C(F)(F)F` (centres undefined) gave aSyn UTR act -80.
`Cc1ccc2cc(C=C(C#N)C#N)c(Cl)nc2c1` gave aSyn UTR act -79.
C/C1=C\[C@@H](C)C/C=C/[C@H]2[C@@H]3O[C@]3(C)[C@@H](C)[C@H]3[C@H](Cc4c[nH]c5ccccc45)NC(=O)[C@]32C(=O)/C=C/C(=O)[C@@H]1O was read as aSyn UTR act inactive.
Screening O=C(Nc1ccc(OC(=O)N2CCCCC2)cc1)N1CCOCC1 returned aSyn UTR act inactive.
COc1cc2c(c(OC)c1OC)-c1ccc(O)c(=O)cc1C(NC(C)=O)CC2 (centres undefined) was read as aSyn UTR act inactive.
For CC(=O)OC(C)(C)/C=C/C(=O)C(C)(O)C1[C@H](O)C[C@@]2(C)C3CC=C4C(CC[C@@H](O)C4(C)C)[C@]3(CO)C(=O)C[C@]12C (some centres undefined) the results were aSyn UTR act inactive.
Screening CC(C)[C@H]1C(=O)O[C@H](C(C)C)C(=O)N(C)[C@@H](C(C)C)C(=O)O[C@H](C(C)C)C(=O)N(C)[C@@H](C(C)C)C(=O)O[C@H](C(C)C)C(=O)N1C returned aSyn UTR act inactive.
For CCOC(=O)c1cc2c(cn1)[nH]c1ccccc12 the results were aSyn UTR act -142.
`CC[C@@]1(O)C(=O)OCc2c1cc1n(c2=O)Cc2cc3c(NC(=O)CN)cccc3nc2-1` gave aSyn UTR act inactive.
`Cc1ccc2nc(N3CCC(C(=O)N4CCC5(CC4)OCCO5)CC3)sc2c1` gave aSyn UTR act -78.5.
`Cc1ccc(N2C(=O)NC(=O)/C(=C\C=C\c3ccco3)C2=O)cc1` gave aSyn UTR act -92.
CC(C)(C)c1ccc(CSc2cnn(C(C)(C)C)c(=O)c2Cl)cc1 was read as aSyn UTR act inactive.
Screening CCC(=NCCC1=CCCCC1)c1c(O)[nH]c(=O)[nH]c1=O returned aSyn UTR act inactive.
`O=C(C1CCN(c2nc3ccc(Br)cc3s2)CC1)N1CCC2(CC1)OCCO2` gave aSyn UTR act -80.4.
Screening CN(C)c1ccc(/C=C/C=C2/C(=O)NC(=O)N(c3ccccc3)C2=O)cc1 returned aSyn UTR act -96.
`NC(=O)c1cn(C2OC(CO)C(O)C2O)c2ncnc(N)c12` (centres undefined) gave aSyn UTR act inactive.
For CN(C)C(=O)On1c(-c2ccccc2)nc2ccc(Cl)cc21 the results were aSyn UTR act -71.
`NC(N)=N/N=C/c1ccc(N(c2ccccc2)c2ccccc2)cc1` gave aSyn UTR act inactive.
Screening C=C1C(=O)O[C@@H]2C[C@@H](C)[C@@H]3C=CC(=O)[C@@]3(C)[C@@H](OC(=O)CC(=O)O[C@H]3[C@@H]4C(=C)C(=O)O[C@@H]4C[C@@H](C)[C@@H]4C=CC(=O)[C@]43C)[C@H]12 returned aSyn UTR act inactive.
`C[C@H]1CCC[C@@H](O)CCC/C=C/c2cc(O)cc(O)c2C(=O)O1` gave aSyn UTR act -170.
`O=C1NC(=O)N(Cc2ccccc2)C(=O)/C1=C/C=C/c1ccco1` gave aSyn UTR act -296.5.
`Cc1ccc(-c2nc(N(C)C3CCN(C)CC3)c3ccccc3n2)cc1` gave aSyn UTR act -93.
For COC(=O)c1nc(-c2ccc3c(n2)C(=O)C(N)=C(OC)C3=O)c(N)c(-c2ccc(OC)c(OC)c2O)c1C the results were aSyn UTR act inactive.
`COc1cccc(C2=NOC(C(=O)N3CCC4(CC3)OCCO4)C2)c1` (centres undefined) gave aSyn UTR act -105.
For Cn1c(O)c(Cc2ccc(OCc3ccccc3)cc2)c(=O)n(C)c1=O the results were aSyn UTR act -139.9.
Screening CC(=O)Nc1ccccc1C(=O)OCc1cccc(F)c1 returned aSyn UTR act -85.
For O=C(c1cc2c(s1)-c1ccccc1OC2)N1CCC2(CC1)OCCO2 the results were aSyn UTR act -129.2.
For CC(Cc1ccccc1)/[N+]([O-])=C\c1ccc(C(F)(F)F)cc1 (centres undefined) the results were aSyn UTR act -119.
For COc1cc(/C=C/C(=O)c2c(O)n(CCc3ccccc3)c(=O)[nH]c2=O)ccc1O the results were aSyn UTR act -69.4.
COc1ccc(/C=C/C2=CCN(C)CC2)cc1 was read as aSyn UTR act -79.
`C/C=C(\C)C(=O)N[C@@H](c1ccccc1)[C@@H](O)C(=O)O[C@H]1C[C@@]2(O)[C@@H](OC(=O)c3ccccc3)C3[C@](C)(C(=O)[C@H](O)C(=C1C)C2(C)C)[C@@H](O)C[C@H]1OC[C@@]31OC(C)=O` (some centres undefined) gave aSyn UTR act inactive.
For CC1(C)CN=C(NCc2ccccc2Cl)S1 the results were aSyn UTR act -92.
`Cc1ccc(/C=C2\C(=O)NC(=S)N(c3ccc(F)cc3)C2=O)s1` gave aSyn UTR act -115.7.
CCC(=O)c1ccc(OC(=O)N(C)c2ccccc2)cc1 was read as aSyn UTR act -118.1.
Screening C[C@H]1CCC/C=C/C2C[C@H](O)CC2[C@H](O)/C=C/C(=O)O1 (some centres undefined) returned aSyn UTR act inactive.
For Cc1c(OC(=O)N(C)C)ccc2c1O/C(=C\c1ccco1)C2=O the results were aSyn UTR act -134.
`Nc1ccc2c(c1)Cc1ccccc1-2` gave aSyn UTR act -174.6.
Screening O=C(CSc1ccccc1)N1CCC2(CC1)OCCO2 returned aSyn UTR act -92.2.
For Cc1cccc(N2C(=O)NC(=O)/C(=C\C=C\c3ccco3)C2=O)c1 the results were aSyn UTR act -131.

Screening data as filed in PubChem BioAssay.
